About 83,000 compounds went through this panel and 20% of them were active in at least one assay; those are over-represented in the sample as a whole.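 48-hour exposure, single concentration, 96-well plates; percent growth endpoint where 0 means no net growth. Active: below 10.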 Unmarked numbers belong to inactive results. Active and inactive are the calls of the source.
Columns and labels:
Assay in all cases: NCI-60 one-dose screen, 48 h (100 = growth as untreated, 0 = no growth, -100 = all killed)
Conditions in all cases: 10 µM unless noted
RPMI-8226 leukemia = test system: RPMI-8226 leukemia
OVCAR-8 ovarian = test system: OVCAR-8 ovarian
OVCAR-5 ovarian = test system: OVCAR-5 ovarian
OVCAR-4 ovarian = test system: OVCAR-4 ovarian
SK-OV-3 ovarian = test system: SK-OV-3 ovarian
IGROV1 ovarian = test system: IGROV1 ovarian
OVCAR-3 ovarian = test system: OVCAR-3 ovarian
NCI/ADR-RES ovarian = test system: NCI/ADR-RES ovarian
T-47D breast = test system: T-47D breast
BT-549 breast = test system: BT-549 breast
MDA-MB-435 melanoma = test system: MDA-MB-435 melanoma
SW-620 colon = test system: SW-620 colon
MCF7 breast = test system: MCF7 breast
HCT-116 colon = test system: HCT-116 colon
HCC-2998 colon = test system: HCC-2998 colon
HS 578T breast = test system: HS 578T breast
KM12 colon = test system: KM12 colon

Row | Compound | growth (RPMI-8226 leukemia) | growth (OVCAR-8 ovarian) | growth (OVCAR-5 ovarian) | growth (OVCAR-4 ovarian) | growth (SK-OV-3 ovarian) | growth (IGROV1 ovarian) | growth (OVCAR-3 ovarian) | growth (NCI/ADR-RES ovarian) | growth (T-47D breast) | growth (BT-549 breast) | growth (MDA-MB-435 melanoma) | growth (SW-620 colon) | growth (MCF7 breast) | growth (HCT-116 colon) | growth (HCC-2998 colon) | growth (HS 578T breast) | growth (KM12 colon)
1 | Cc1ccc(O)c(C(=O)c2ccccc2Cl)c1 | 112% | 97.6% | 85% | 91.9% | 112% | 102% | 118% | 89% | 108% | 93.8% | 93.2% | 98.4% | 101% | 99% | 56.2% |  | 
2 | C/C(=N\NC(=O)Cn1c(-c2ccc(S(C)(=O)=O)cc2)nc2cc(Cl)ccc21)c1ccc(Cl)cc1 | 76.4% | 79.5% | 91.2% | 65.9% | 81.3% | 70.6% | 79.7% | 86.7% |  | 92.3% | 79.1% | 92.2% | 62% | 80.5% | 103% | 80.7% | 76.4%
3 | CC(c1ccc(-n2cccn2)cc1)c1cnc(N2CCc3ccc(C(N)=O)cc3C2)s1 (configuration not stated) | 34.5% | 34.9% | 92.8% | 42% | 68.6% | 79.8% | 71.5% | 32.1% | 2.07% (active) | 12% | 40.4% | 97.3% | 37% | 40.6% | 80.9% |  | 68.2%
4 | Clc1ccc2c(NCCCN3CCN(c4nc(N5CCOCC5)nc5ccccc45)CC3)ccnc2c1 | -39.5% (active) | 16.1% | 60.6% | 50.3% | 108% | 50.4% | -40.8% (active) | 25.1% |  | 59.3% | -86.5% (active) | -20.3% (active) | -3.49% (active) | -0.752% (active) | -57.5% (active) | 17.2% | 25%
5 | COC(=O)c1ccc2oc(NC(=O)c3ccc(N4CCOCC4)c([N+](=O)[O-])c3)nc2c1 | 93.3% | 99% | 92.8% | 91% | 89.8% | 99.9% | 107% | 103% |  | 95.7% | 107% | 100% | 94.1% | 93% | 105% | 96.9% | 102%
6 | C=CC(=O)Nc1cccc(C)c1Nc1cc(-c2cccnc2Cc2c(C)c(OC)cc(OC)c2C)ncn1 | -24.1% (active) | 3.17% (active) | 57.5% | 41.9% | 28.7% | 42.6% | 0.807% (active) | 35.3% |  | 5.86% (active) | 19.9% | 24.8% | 8.59% (active) | 15.8% | 71.1% | 29.6% | 17.6%
7 | CCOC(=O)C(=CNc1ccccc1[N+](=O)[O-])C(=O)OCC | 92.6% | 101% | 96.4% | 110% | 110% | 107% | 105% | 101% | 90% | 103% | 111% | 99.5% | 92.9% | 100% | 96.1% |  | 106%
8 | C[C@@H](C[C@H](CCOCc1cccnc1)c1ccccc1)c1cc2ccccc2o1 | 75% | 88.6% | 87.8% | 81.6% | 84.7% | 83.8% | 94% | 97.9% |  | 102% | 103% | 91.6% | 106% | 75.6% | 101% | 85.1% | 88%
9 | Nc1c(C(=O)c2ccccc2)nnc2ncnn12 | 101% | 107% | 121% | 116% | 98% | 106% | 105% | 107% |  |  | 110% | 106% | 97.2% | 105% | 97.6% | 106% | 
10 | CC(C)OC(=O)OCOP(=O)(OCOC(=O)OC(C)C)C1CCCN(O)C1=O (configuration not stated) | 11.8% | 2.91% (active) | 73.4% | 36% | 5.92% (active) | 9.36% (active) | 33.5% | 39.2% |  |  | 47.3% | 32.3% | 31.9% | 13.4% | 23.7% | 7.77% (active) | 9.54% (active)
11 | C=C1C(=O)O[C@H]2[C@H]1CC/C(COC(=O)/C=C/C(=O)NCc1ccc(Cn3c(=O)sn(-c4ccccc4)c3=O)cc1)=C\CC[C@@]1(C)O[C@@H]21 | -32.6% (active) | -0.571% (active) | 35.4% | 25.7% | 75.8% | -25.5% (active) | -77.5% (active) | 94.1% |  |  | -26.6% (active) | -64.5% (active) | 5.01% (active) | -79.1% (active) | 54.4% | 77.8% | 49.1%
12 | COc1ccc(/C=C2\COc3ccc(O)cc3C2=O)c(OC)c1 |  | 63.3% | 94.3% | 96.1% | 58% | 67.3% | 27% | 33% | 56.4% | 57.8% | -30% (active) | 54.9% | 54.7% |  | 89.2% | 66% | 24.8%
13 | COc1cc(-c2cc(-c3ccc(Nc4nc(Nc5ccccc5)nc(Nc5ccc(Cl)cc5)n4)cc3)nc(N)n2)cc(OC)c1OC | 40.1% | 60.1% | 70% | 49.9% | 113% | 39.2% | 63.8% | 50.9% |  | 71.1% | 63.5% | 87.2% | 35.5% | 34.9% | 58.2% |  | 52.4%
14 | O=c1[nH]c(=O)n(C2CC(O)C(CO)O2)cc1CO (configuration not stated) | 98.9% | 99.9% | 29.7% | 107% | 107% | 124% | 113% | 4.34% (active) | 87.7% | 82.1% | 99% | 96.6% | 65.4% | 91.4% |  |  | 103%
15 | CC(C)(C)Nc1c(-c2c3ccccc3cc3ccccc23)nc2ccccn12 | 55% | 67.2% | 78.5% |  | 59.6% | 64.2% | 72.3% | 82.9% |  | 92.1% | 90.1% | 67.3% | 74.2% | 46.2% | 86% | 72% | 61.4%
16 | O=C1CSC(c2ccccc2Cl)N1c1nnc(Cn2cnnc2)o1 (configuration not stated) | 55.1% |  | 63% | 68.6% | 49% | 74.7% | 44.1% | 8.38% (active) | 33.3% | 60.6% | -45.1% (active) | 39.4% | -8.09% (active) | 13.3% | 35.8% | 82.3% | 50.9%
17 | O=C(NCCN1CCC(O)CC1)c1cc2c(o1)C(=O)c1ccccc1C2=O |  | -48.8% (active) | -84.7% (active) | -94.1% (active) |  | -83.8% (active) | -75.1% (active) | -26.3% (active) | -44.6% (active) | -94.4% (active) | -91.8% (active) | -78.3% (active) | -69.7% (active) | -81.5% (active) | -92.9% (active) | -27.4% (active) | -89.3% (active)
18 | CCN(CC)CCOC(=O)N1c2ccccc2Sc2ccccc21 | 85.6% | 101% | 101% | 101% |  | 94.1% | 107% | 96.1% | 94% | 92.1% | 98.7% | 94.4% | 99.5% | 81.7% | 102% | 91.7% | 99.3%
19 | CC(C)OCCCNCC(=O)Nc1ccc(S(=O)(=O)c2ccc(NC(=O)CNCCCOC(C)C)cc2)cc1 | 92.8% | 105% | 116% |  |  | 75.9% | 105% | 112% | 103% |  | 101% | 87.6% | 85.8% | 81.3% | 73.8% | 87.6% | 99.8%
